Screens (PubChem BioAssay)
Shown are actives, neighbours in structure and some others; about 2.9% of the full set was active somewhere.
ABHD5-PLIN5 inh: ABHD5-PLIN5 interaction inhibitors, primary screen, cell lysate, split luciferase complementation, luminescence | 360,000 compounds, 0.78% hits | inhibition, % at 4 µM | Split G. princeps luciferase complementation, 4 h | Perilipin-5 (Homo sapiens) + 1-acylglycerol-3-phosphate O-acyltransferase ABHD5 (Homo …;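 active means inhibition above the mean inhibition across every tested compound plus 3 SD, cut at about 22% in these data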;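 further: 0% = DMSO only wells and the 100% control is not disclosed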
DAGLB inhibitor: DAGLB lipase inhibitors, primary screen, biochemical, fluorescence, HTS | HEK293T DAGLB membrane lysate, EnzChek fluorogenic substrate | Diacylglycerol lipase-beta (Homo sapiens), Q8NCG7 | inhibition, % at 5.17 µM | 340,000 compounds, 0.059% hits | AID 504411, 2011; in the data active means inhibition above about 34%;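 further: 0% = enzyme with vehicle and 100% = wells lacking enzyme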
Target sequence (Q8NCG7 whole entry, looked up): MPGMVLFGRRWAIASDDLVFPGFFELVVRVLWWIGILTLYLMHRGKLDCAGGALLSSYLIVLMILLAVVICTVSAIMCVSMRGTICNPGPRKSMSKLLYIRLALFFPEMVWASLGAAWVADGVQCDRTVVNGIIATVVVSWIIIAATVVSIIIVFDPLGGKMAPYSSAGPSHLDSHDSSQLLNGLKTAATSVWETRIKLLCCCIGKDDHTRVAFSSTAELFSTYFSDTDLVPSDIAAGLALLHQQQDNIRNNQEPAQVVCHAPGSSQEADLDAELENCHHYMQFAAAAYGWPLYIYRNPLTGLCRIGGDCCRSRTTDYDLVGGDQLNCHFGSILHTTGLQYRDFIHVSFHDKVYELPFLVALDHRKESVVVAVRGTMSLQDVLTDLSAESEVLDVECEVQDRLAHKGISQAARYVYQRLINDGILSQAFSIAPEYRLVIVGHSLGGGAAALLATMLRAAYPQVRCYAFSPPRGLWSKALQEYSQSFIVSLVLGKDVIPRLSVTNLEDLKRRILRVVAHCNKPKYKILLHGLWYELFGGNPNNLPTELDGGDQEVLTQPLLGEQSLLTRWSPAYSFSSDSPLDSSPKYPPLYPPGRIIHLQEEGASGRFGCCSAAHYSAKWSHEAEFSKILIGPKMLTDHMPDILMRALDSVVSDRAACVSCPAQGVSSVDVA
Myeloid diff 2: induction of myeloid progenitor differentiation, primary screen, cell-based, flow cytometry, MLPCN library; ER-HoxA9 myeloid progenitors, lysozyme-GFP differentiation; calls only at 10 µM; 360,000 compounds, 1% hits; AID 624256, 2012;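 active means normalized GFP-positive differentiation at or above the plate's own cutoff, the solvent-only control mean plus 3 SD; inconclusive means no clear call, values can overlap the other calls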;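 further: cells exposed to compound for four days before flow analysis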
HGIII-sPLA2 inh: human group III sPLA2 inhibitors, primary screen, biochemical, QFRET, BODIPY PC-A2 liposome substrate; Group 3 secretory phospholipase A2 (Homo sapiens), Q9NZ20; AID 743126, 2013; 370,000 compounds, 0.56% hits; QFRET BODIPY PC-A2 liposome hydrolysis, fluorescence; inhibition, % at 12.2 µM;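 active means inhibition above mean plus 3 SD of compounds lying within the high and low control bounds, cut at about 19% in these data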;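 further: 0% = median of test compound wells and 100% = no enzyme DMSO wells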
Rtt109 HAT inh: inhibitors of C. albicans Rtt109/Vps75 HAT, primary screen, biochemical, ThioGlo CoA-SH fluorescence, plate reader; purified Rtt109/Vps75, 4 h; inhibition, % at 34.9 µM; 330,000 compounds, 0.16% hits;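 active means inhibition of at least 50% in every replicate; inconclusive means best replicate reaches 50% inhibition but some replicates fall short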
H9c2 protect: cardioprotection against H2O2-induced cell death, primary screen, uHTS, H9c2 cells, ATPLite luminescence; AID 588492, 2011; protection from H2O2 cell death, % at 20 µM; 360,000 compounds, 0.63% hits; H9c2 cardiomyocytes, H2O2 injury protection, 2 h;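 active means compounds giving at least 50% protection of heart cells from peroxide-induced death in the single-dose screen, raw or plate-pattern-corrected value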;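 further: 0% = DMSO wells with peroxide and 100% = DMSO wells without peroxide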
An asterisk follows results filed as active; i = inactive; ? = inconclusive; . = no result shown; + = active, no number; ! = a repeat was not active.

SMILES	ABHD5-PLIN5 inh	DAGLB inhibitor	Myeloid diff 2	HGIII-sPLA2 inh	Rtt109 HAT inh	H9c2 protect
CC1(C)Cc2c(cnn2-c2ccccc2)C(NC(=O)c2ccoc2)C1 (centres undefined)	-4	-3	i	0	2	4
CCOc1ccc(CCn2c(-c3ccco3)nc3ccccc3c2=O)cc1OCC	-1	1	i	3	4	104*
Cc1oc2c(O)c(O)ccc2c(=O)c1-c1ccccc1	1	4	i	5	1	69*
CCOC(=O)Nc1ccc2c(CN3CCN(S(=O)(=O)c4ccc(C(C)C)cc4)CC3)cc(=O)oc2c1	-4	0	i	-7	2	-14
COc1cc(O)cc(O)c1C(=O)/C=C/c1ccccc1	12	0	i	-23	-5	-7
O=C(CSc1n[nH]c(-c2ccccc2Cl)n1)NC1CCCCC1	-1	-3	i	3	51*	15
O=c1ccc2cc3c([nH]c4ccc(Br)cc43)oc-2c1O	-8	43*	?	43*	129*	20
O=C(N/N=C/c1cc([N+](=O)[O-])ccc1O)c1cccc(NC(=O)c2cccc(Cl)c2)c1	-2	0	?	7	12	56*
CN1CCN(CCCN2c3ccccc3Sc3ccc(Cl)cc32)CC1	16	4	?	9	53*!	-8
COc1ccc(C2C3=C(CC(C)(C)CC3=O)Nc3c2c(=O)[nH]c(=O)n3Cc2ccccc2)cc1 (centres undefined)	-1	5	i	-38	-17	29
O=C1c2ccccc2C(=O)N1CCSC(=S)N1CCOCC1	-6	0	i	2	-5	5
CN(C)S(=O)(=O)c1ccc(Cl)c(C(=O)NCc2ccco2)c1	0	1	i	.	-3	0
NC(=O)c1nsc(C(=O)N(Cc2ccco2)C(C(=O)NCc2ccccc2)c2ccc(O)cc2)c1N (centres undefined)	7	1	i	-26	1	58*
CC(=O)NC(c1cc(Cl)c2ccccc2c1O)C(C)C (centres undefined)	-5	-1	+	-2	1	-16
CC(=O)Nc1ccc(S(=O)(=O)N(C)CC(=O)OCC(=O)N2CC(C)OC(C)C2)cc1 (centres undefined)	2	-1	i	5	?	0
O=C(COC(=O)c1cccc2ccccc12)Nc1ncc(C(F)(F)F)cc1Cl	7	-4	+	-9	-8	0
O=C(Nc1ccc2cn[nH]c2c1)c1c(Cl)cccc1Cl	1	0	i	-1	1	-3
O=C(/C=C\c1ccccc1)NCC(=O)N/N=C/c1ccc(O)cc1O	0	2	i	.	-10	66*
Cc1cccc(C)c1N(C(=O)c1ccco1)C(C(=O)NC1CCCC1)c1ccncc1 (centres undefined)	-11	0	i	2	2	11
C/C(=N\NC(=O)CN(c1ccccc1)S(=O)(=O)c1ccccc1[N+](=O)[O-])C(C)(C)C	5	-1	i	-9	-1	7
CCn1cc(/C=C(\NC(=O)c2ccccc2OC)C(=O)NCCCn2ccnc2)c2ccccc21	10	0	i	-12	-2	8
C/C(=N\Nc1nc(C)cc(-c2ccccc2)n1)c1ccc(C)o1	-1	-1	i	-10	9	48*
Cc1ccccc1/C=C1\C(=O)Nc2ccc(F)cc21	4	3	i	-8	-3	-9
CN(Cc1ccccc1)C(=O)c1cccc(NC(=O)Cc2cccc(NC(=O)C3CCN(C(=O)C4CC4)CC3)c2)c1	0	-1	+	-8	21	10
CCOc1ccc2[nH]c(=O)c(CN(Cc3nnnn3Cc3ccco3)C3CCCCC3)cc2c1	17	7	i	-15	-8	59*
CCN(CC(=O)Nc1ccccc1OC)C(=O)CN1C(=O)NC2(CCCC2)C1=O	2	-1	i	0	-3	0
Cc1nn(-c2ccccc2)c(C)c1/C=N/NC(=O)c1cc(-c2ccccc2)n[nH]1	-3	2	?	-5	-2	75*
COc1ccc(CN2CCN(c3ncccn3)CC2)c(C)c1C	3	-9	i	-1	16	0
Clc1ccc(-c2nc3ccc(Br)cn3c2Cc2ccsc2)cc1	2	.	i	-19	.	-4
